Compounds without any hit were thinned out: in the full panel of roughly 83,000, 20% have a hit.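 Interpretation: 100, growth as untreated; towards 0, rising growth inhibition; 0, no net growth; 0 to -100, cell death. Compounds scoring below 10 were considered active.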 Values without a mark were called inactive. The source made the active and inactive calls.
Legend:
Experiment in all cases: NCI-60 one-dose screen, 48 h (100 = growth as untreated, 0 = no growth, -100 = all killed)
[1] = system: NCI-H226 lung; details: 10 µM
[2] = system: NCI-H322M lung; details: 10 µM unless noted
[3] = system: HOP-62 NSCLC; details: 10 µM unless noted
[4] = system: NCI-H460 lung; details: 10 µM unless noted
[5] = system: HOP-92 NSCLC; details: 10 µM unless noted
[6] = system: NCI-H522 lung; details: 10 µM
[7] = system: A549/ATCC NSCLC; details: 10 µM unless noted
[8] = system: 786-0 renal; details: 10 µM unless noted
[9] = system: COLO 205 colon; details: 10 µM unless noted
[10] = system: DU-145 prostate; details: 10 µM unless noted
[11] = system: K-562 leukemia; details: 10 µM unless noted
[12] = system: MALME-3M melanoma; details: 10 µM unless noted
[13] = system: MDA-MB-231 breast; details: 10 µM unless noted
[14] = system: RXF 393 renal; details: 10 µM unless noted
[15] = system: SF-268 CNS; details: 10 µM unless noted
[16] = system: SF-295 CNS; details: 10 µM unless noted
[17] = system: SF-539 CNS; details: 10 µM unless noted
[18] = system: UACC-257 melanoma; details: 10 µM unless noted
[19] = system: M14 melanoma; details: 10 µM unless noted

Row | SMILES | growth [1] | growth [2] | growth [3] | growth [4] | growth [5] | growth [6] | growth [7] | growth [8] | growth [9] | growth [10] | growth [11] | growth [12] | growth [13] | growth [14] | growth [15] | growth [16] | growth [17] | growth [18] | growth [19]
1 | COc1ccc(-c2nn(-c3ccc(NC(=O)c4ccc(Cl)c(Cl)c4)cc3)cc2-c2ccncc2)cc1Cl | 75.8% | 69.1% | 6.02% (active) | 20.6% | 37.1% | 54.3% | 42.7% | -33% (active) | -27.2% (active) | 68.4% | 5.86% (active) | 43% | -16.3% (active) | -82.1% (active) | 49.2% | -31.5% (active) | 26% | 93.3% | 6.62% (active)
2 | O=C1c2cc(S(=O)(=O)O)ccc2C(=O)c2c1cccc2[N+](=O)[O-] | 111% | 111% | 117% | 115% | 110% | 96.6% | 98.6% | 101% | 108% | – | – | 111% | 112% | 128% | 108% | 100% | 104% | 93% | 95.2%
3 | Cc1nn(CC(=O)O)c2c1C(=O)CC(C)(C)C2 | 93.6% | 115% | 91.1% | 107% | 95.5% | 96.7% | 102% | 89.8% | 117% | 118% | 123% | 118% | 114% | 117% | 103% | 102% | 102% | 96.9% | 93.2%
4 | O=C(CCCCCCC(=O)Nc1ccc2c(c1)/C(=C/c1ccc[nH]1)C(=O)N2)NO | 27.6% | 15.1% | 14% | 25.8% | -19.7% (active) | 14.8% | 34.9% | 26.2% | -58.6% (active) | 4.55% (active) | 11.6% | 36.5% | 1.47% (active) | -30.8% (active) | -13% (active) | 6.46% (active) | 23% | 9.98% (active) | 3.6% (active)
5 | Cc1nc(NC(=O)COc2cccc(/C=C3\COc4ccccc4C3=O)c2)sc1C | 83.2% | 58.6% | 71.9% | 9.93% (active) | -20.3% (active) | -49.6% (active) | 30.1% | 72.1% | 16.6% | 63.1% | -65.2% (active) | -68.1% (active) | 0.962% (active) | – | -63.3% (active) | 25.3% | -63.9% (active) | -49% (active) | -79.4% (active)
6 | Cc1nc2cc(Nc3nc(Nc4ccc(F)cc4)nc(-c4ccc(Cl)cc4)n3)ccc2n1Cc1ccccc1 | 86.5% | 94% | 80.6% | 71.1% | 35.1% | 82.8% | 57.4% | 91% | 61.8% | 81.4% | 33.6% | 72.5% | 66% | 68.5% | 54.9% | 90.4% | 92.6% | 68.9% | 58.3%
7 | COc1cc2nc(N3CCC[C@H](NC4=CC(=O)c5ccccc5C4=O)C3)nc(N)c2cc1OC | 107% | -72.2% (active) | 64% | -65.7% (active) | 75.8% | 74.4% | -80.6% (active) | -92.7% (active) | -79.6% (active) | -54.1% (active) | -48.4% (active) | -81.3% (active) | -86.8% (active) | -76.7% (active) | -52.3% (active) | -96.8% (active) | -100% (active) | 97.7% | 96.2%
8 | O=C(COc1cccc(/C=C2\COc3ccccc3C2=O)c1)c1ccccc1 | 68.7% | 95.3% | 98% | 104% | 91.5% | -41.9% (active) | 89.2% | 88.8% | 102% | 101% | 17.1% | 90% | 83.8% | 69.5% | 88.7% | 115% | 90.4% | 72.9% | 60.9%
9 | Cc1nc2cc(Nc3nc(Nc4ccc(F)cc4)nc(N4CCCC4)n3)ccc2n1Cc1ccccc1 | -17.1% (active) | 21.4% | -22.5% (active) | -30.4% (active) | -12.3% (active) | -4.13% (active) | -0.672% (active) | -21.7% (active) | -72.6% (active) | -41.5% (active) | 0.0326% (active) | -61.6% (active) | -59.7% (active) | -83.5% (active) | -26.3% (active) | -26.8% (active) | -25% (active) | -22.7% (active) | -48.1% (active)
10 | C[C@@H](Oc1cc(-c2cnn(C3CC4(CCNCC4)C3)c2)cnc1N)c1c(F)ccc(Cl)c1Cl | 65.5% | 44.4% | 28.4% | -11.7% (active) | -18.8% (active) | -0.334% (active) | -14.4% (active) | -2.08% (active) | -8.9% (active) | 37.9% | -19.9% (active) | -67.6% (active) | -54% (active) | -31.5% (active) | -24.5% (active) | -10.2% (active) | -90.7% (active) | -89.5% (active) | -75.5% (active)
11 | COc1ccc(/C=C2\CN(Cc3cn(CCCNc4ccnc5cc(Cl)ccc45)nn3)C/C(=C\c3ccc(OC)cc3)C2=O)cc1 | 96.7% | 80.1% | 63.6% | 86.3% | 53.8% | 87.9% | 65.7% | 76.3% | 81.6% | 40.2% | 63.2% | 98.4% | 52.6% | 27.7% | 45.5% | 72.6% | 78.1% | 56% | 70.8%
12 | CN1CCc2cccc3c2C1Cc1ccc(O)c(O)c1-3 (stereo not drawn) | 80.8% | 109% | 87.8% | 111% | 106% | 39.5% | 95.6% | 86.2% | 90.5% | 96.3% | 64.3% | 83.1% | 65.7% | 91.1% | 87.6% | 97.8% | 84.2% | 103% | 76.1%
13 | Clc1ccc2c(N3CCN(c4ccnc(NC5CCCCC5)n4)CC3)ccnc2c1 | 80.7% | 98.8% | 51.7% | 32% | 40.6% | 71.3% | 54.4% | 49.4% | -1.41% (active) | 62.4% | 7.08% (active) | – | – | 57.6% | 71.6% | 39.3% | 53.5% | 0.862% (active) | -43.7% (active)
14 | CCC(C)[C@H]1O[C@]2(CC[C@@H]1C)C[C@@H]1C[C@@H](C/C=C(\C)[C@@H](OC3C[C@H](OC)C(O[C@H]4C[C@H](OC)[C@@H](O)[C@H](C)O4)[C@H](C)O3)[C@@H](C)/C=C/C=C3\CO[C@@H]4[C@H](O)C(C)=C[C@@H](C(=O)O1)[C@]34O)O2 (stereo partly drawn) | 6.79% (active) | 52.7% | 29.5% | 3.02% (active) | -6.11% (active) | 17.2% | 21.3% | -79.7% (active) | -41.6% (active) | 22.1% | 14.1% | 0.803% (active) | -15.6% (active) | -23.1% (active) | 25.1% | -36.7% (active) | -15.4% (active) | 47.3% | -73.1% (active)
15 | N#Cc1c(O)c2c(c(O)c1C#N)C(=O)c1ccccc1C2=O | 87.8% | 38.4% | 59.8% | 22.7% | 88.5% | -5.65% (active) | 27.3% | 90.9% | -4.03% (active) | – | – | -16.5% (active) | 2.69% (active) | 92.3% | 32.6% | 59.6% | 46.9% | 28.4% | 2.51% (active)
16 | NC(=O)c1cc(I)ccc1NC(=O)COc1ccc(Cl)cc1Cl | 103% | 98.5% | 87.2% | 103% | – | 75.7% | 90.4% | 89.9% | 101% | 111% | 31.5% | – | 107% | 99.3% | 97.5% | 90.2% | 97% | 89.6% | 81.5%
17 | CC(=O)N(CC(O)CO)c1c(I)c(C(=O)NCCO)c(I)c(C(=O)NCC(O)CO)c1I (stereo not drawn) | 98.7% | 93% | 99.2% | 111% | – | 97.8% | 100% | 91% | 105% | 110% | 97% | 92.4% | 90.5% | 103% | 105% | 118% | 100% | 103% | 92.6%

Source: PubChem BioAssay (NCI)
